Pf Dd2 inh: qHTS Primary assay for Inhibitors of Plasmodium falciparum Dd2 growth in vitro | P. falciparum Dd2 growth, SYBR Green, 72 h | Potency, µM (titrated, usually from 28.9 µM), inactives show at the highest dose activity, negative = inhibition, most hits filed as inhibitors | hit rate 4.3% among 120,000 | AID 1347417, 2020; active = well fitted inhibition curve with a large enough effect;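 note: plate controls were DMSO vehicle for no effect and reference drug for full effect; nearly all actives have a fitted effect of over 65% in size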
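Infected erythrocytes (Dd2, 0.3% parasitemia, 2.5% hematocrit final) are added to compound in RPMI-1640/Albumax II medium, grown 72 h at 37C in low oxygen, then lysed with saponin/Triton-X containing SYBR Green and read by fluorescence.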
The depositor's hits bear a star; i = inactive; [ ] = another dose, or the depositor's remark. Only a selection was taken, and hits are over-represented in it overall. Potency is the fitted concentration of half-maximal effect.

SMILES | Pf Dd2 inh
COC(=O)CCC(=O)N1CCCC(N2CCN(c3cccc(Cl)c3)CC2)C1 (stereo not drawn) | i
CCOC(=O)C1(Cc2cccc(OC)c2)CCCNC1 (stereo not drawn) | 11µM*
CCCCN(C)CCCNC(=O)c1ccc2nc(N3CCCCC3)sc2c1 | 8.9µM*
COc1cccc([C@@H]2CCN(Cc3cn[nH]c3C(=O)O)C[C@H]2O)c1 | -3%
Cn1ccn2ncc(C(=O)N3CCC(N4CCCC(C(=O)N5CCCC5)C4)CC3)c12 (stereo not drawn) | 4%
CCOCCCNC(=O)CN1CCCc2nc(C3CC3)ncc2C1=O | 5%
CCc1n[nH]c(CC2CCN(C(=O)COc3ccc(C)cc3)CC2)n1 | -4%
CC(=O)NCCCC(=O)N1CCOC2(CCN(C(=O)C3CCN(C)CC3)CC2)C1 | 7%
Cc1ccc(NC(=O)c2cnc(N3CCCCC3)c3ccccc23)cc1Cl | -22%
Cc1c(C)n(Cc2ccccc2)c2ccc(C(=O)NC(C)c3ccccc3)cc12 (stereo not drawn) | -10%
Cc1noc2c(NC3CCC(O)CC3)cc(-c3ccc(Cl)cc3)nc12 (stereo not drawn) | i
Cc1ccc(C(=O)NC2CCCN(c3cc(-c4ccccc4)[nH]n3)C2)cc1 (stereo not drawn) | i
Cc1nn(-c2ccc(C(C)(C)C)cc2)c(C)c1[C@@H]1C=C[C@@H](NC(=O)CCC(=O)O)C1 | -18%[44.1 µM]
Cc1ccccc1Nc1nnc(-c2ccc(C)c(S(=O)(=O)N3CCOCC3)c2)c2ccccc12 | 31%
CCOc1ccc(CC(=O)N2[C@@H]3CC[C@H]2CC(NC(=O)c2ccncc2)C3)cc1 (stereo partly drawn) | i
COc1ccccc1N1CCN(c2ccc(-c3nc(-c4ccccc4C)no3)cc2[N+](=O)[O-])CC1 | 17%
O=C(CC1CCCC1)N1CCC2(CC1)CC(N(Cc1ccc(F)cc1)C1CC1)CCO2 (stereo not drawn) | 7.9µM*
O=S(=O)(c1cccnc1)N1CCC(OC2CCN(Cc3cccnc3)CC2)CC1 | -20%
COc1cccc(C(=O)N2CCC(N3C(=O)CCC3C(=O)NCc3ccccc3)CC2)c1C (stereo not drawn) | -5%
COc1cc(C2C(C(=O)Nc3ccc(C)cc3C)=C(C)Nc3nc(SCc4ccccc4)nn32)cc(OC)c1OC (stereo not drawn) | -2%
COc1ccccc1NC(=O)CC(c1cc(OC)c(OC)c(OC)c1)N1Cc2ccccc2C1=O (stereo not drawn) | i
Cc1cc(Cl)ccc1OCCN1CCN(C(=O)[C@H]2CCC[C@H](O)C2)CC1 | -20%
CC(=O)N1CCC(N(CCCOC(C)C)C(=O)Nc2ccc(C)c(C)c2)CC1 | 4%
CCOc1ccc(NC(=O)c2cc3cc4cc(OC)ccc4nc3s2)cc1 | -2%
COc1ccccc1CN1CCc2nc(C(=O)Nc3ccccc3)oc2CC1 | 11µM*
SMILES | Pf Dd2 inh
Cc1ccc(C)c(Cn2c3ccccc3c3cnn(CC(=O)NCC(C)c4ccccc4)c(=O)c32)c1 (stereo not drawn) | 18%
C=CCn1c(-c2ccc(F)cc2)cn2cc(C(=O)N[C@@H](C)CO)nc2c1=O | -17%
COc1cccc(C(=O)N[C@@H]2CN(S(C)(=O)=O)C[C@H]2CN(C)C)c1C | 22%
COc1ccc(C(=O)NC2CCN(c3cc(-c4ccccc4)[nH]n3)CC2)c(C)c1 | i
Cc1cc(C(=O)N2CCN(c3cccc(Cl)c3)CC2)c2c(C)nn(-c3ccccc3Cl)c2n1 | 11µM*
Cc1cc(Cn2cc3c4c(cccc42)[C@H](CC(C)C)N[C@H](C(=O)NC2CCC2)C3)no1 | -24%[44.1 µM]
CN1C(=O)CCc2cc(NC(=O)Cc3ccc(Cl)cc3)ccc21 | i
O=C(c1ccc(C(F)(F)F)cc1)N1CCn2c(nnc2-c2ccccc2)C1 | i
Cc1cc(C(=O)N2CCC(c3nnc(Cn4ccnc4)n3C)CC2)on1 | 8%
COc1ccc(Cn2c(SCc3ccc(C(=O)NCc4ccc(C)cc4)cc3)nc3cccnc32)cc1 | 10µM*
COc1ccccc1CCC(=O)N1c2ccccc2CC1c1nc(C2CC2)no1 (stereo not drawn) | i[5.79 µM]
COc1ccccc1C1CCCN1C(=O)CCCn1nnnc1CN1CCOCC1 (stereo not drawn) | -11%
Fc1ccc(-c2cnc([C@@H]3COCCN3Cc3ncc[nH]3)[nH]2)cc1 | i
Cc1nn2c(c1-c1cccnc1N1CCOCC1)N(Cc1ccc3c(c1)CCO3)CCC2 | -16%[44.1 µM]
COc1cccc(NC(=O)Cn2cc(C(=O)c3ccc(F)cc3)c(=O)c3cc(OC)ccc32)c1 | -8%
Cc1cc(OCC(=O)c2ccc3c(c2)N(CCCC(=O)NCC2CC2)C(=O)CO3)ccc1Cl | i
CC(C)NC(=O)N1CCC2(CC1)CN(C(=O)CCCN)Cc1ccccc1O2 | -6%
CCC(=O)N1CCc2cc(Br)cc(S(=O)(=O)CCC(=O)Nc3cccc(CC)c3)c21 | i
OCCOCCn1cnc(-c2ccccc2)c1-c1ccc(-n2cccn2)cc1 | -25%
Cc1c(CCNC(=O)Cc2ccc(F)cc2)sc2nc(-c3ccc(F)cc3)nn12 | 4%
COc1cccc(-c2cc3c(=O)n(CCNC(=O)c4ccc(C(C)(C)C)cc4)ccn3n2)c1 | 1.1µM*
Cc1ccc(C(=O)N2CCC3(CC2)c2nccn2-c2ccccc2CN3C)c(C)c1 | i[5.79 µM]
CCC(=O)N1Cc2ccccc2CC2(CCCN(Cc3ccncc3)C2)C1 (stereo not drawn) | -6%
Cn1cnc(C(=O)N[C@@H]2CN(c3ncccn3)C[C@H]2CO)c1 | 12%
O=C(NCCc1ccc(Cl)cc1)C1CCc2nnc(-c3ccc(Cl)nc3)n21 (stereo not drawn) | 4µM*
SMILES | Pf Dd2 inh
O=C(c1ccc(F)cc1)N1CCOC[C@H](Oc2cnccn2)C1 | -6%[44.1 µM]
COc1ccccc1-c1[nH]ncc1CN1CCC2(CC1)CC(O)CCO2 (stereo not drawn) | 44%
CNC(=O)CN(C)Cc1cc(Cl)ccc1OCC(O)CN1CCCCCC1 (stereo not drawn) | 2.8µM*
COC(=O)c1scc(-c2ccc(C)cc2)c1S(=O)(=O)N1CCN(c2ccccc2)CC1 | 0%
Cc1cccc(C)c1OCC(=O)N(Cc1ccco1)Cc1ccco1 | 14%
COCc1cc(C[C@@H]2CC[C@H](O)[C@@H](CNC(=O)Nc3ccccc3)O2)no1 | 13%[44.1 µM]
CCOc1ccc(Cl)cc1CN(C)Cc1cc2n(n1)CCCNC2 | 5.6µM*
CC(C)(C)CC(=O)Nc1nc2c(s1)C[C@@H]1[C@](C)(CO)[C@H](O)CC[C@@]1(C)[C@@H]2CC(=O)NCc1ccco1 | i
CCN(CC)C(=O)c1cc2c(n1C)CCN(Cc1ccc(F)cc1)C2 | 8.9µM*
c1csc(CN2Cc3[nH]cnc3C[C@H]2c2nc(-c3ccncc3)no2)c1 | i
O=c1c(S(=O)(=O)c2ccccc2)cn(Cc2cccc(F)c2)c2cc(N3CCCC3)c(F)cc12 | -14%
Oc1ccccc1CN1CCOC[C@H]1c1ncc(-c2cccc(Cl)c2)[nH]1 | 3.2µM*
COc1ccc(C2NC(=O)N(Cc3nc(C4CC4)no3)C3=C2C(=O)OC3)cc1 (stereo not drawn) | -2%
Cc1ccc(NC(=O)CN2C(=O)NC3(CCCCC3)C2=O)c(C)c1 | 3%
O=C(CC(c1ccccc1)c1ccccc1Cl)NCc1cc2n(n1)CCNC2 (stereo not drawn) | -3%
COc1ccc(C(=O)N[C@@H]2CN(C(=O)Nc3cccc(C#N)c3)CCC[C@H]2O)cc1 | i
CCc1cccc(OCC(=O)c2ccc3c(c2)N(CC(=O)NCCCOC)C(=O)CO3)c1 | i

Screens from PubChem BioAssay.
